Laboratory results reported in PubChem BioAssay (NCI).
This is part of a sample that, as a whole, favours compounds with a hit. Of some 79,000 tested, about 15% had one in any assay. Activity calls are given as the source filed them. Cut-off read from the data, not from the text of the source: active = growth inhibition above about 70%; inactive = the rest.

Key:
[1] = NCI Yeast Anticancer Drug Screen. Data for the rad52 strain (AID 147);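 note: 0% = growth of vehicle-treated control cultures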; conditions: S. cerevisiae rad52 mutant growth inhibition, active compounds read high
How it was run: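 Genetically altered yeast (DNA damage repair defect) treated with compound; inhibition calculated relative to vehicle.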

[2] = NCI Yeast Anticancer Drug Screen. Data for the wt1 strain (AID 149);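 note: 0% = growth of vehicle-treated wt1 cultures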; conditions: S. cerevisiae wt1 strain (SPY 50644) growth inhibition, active compounds read high
How it was run: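 Readout: yeast growth inhibition, normalised to vehicle controls, in the wt1 strain exposed to test compounds.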

[3] = NCI Yeast Anticancer Drug Screen. Data for the rad50EPP+ strain (AID 151);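 note: 0% = growth of vehicle-treated control cultures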; conditions: S. cerevisiae rad50 mutant strain, active compounds read high
How it was run: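 Strain rad50EPP+; compound exposure; % growth inhibition vs vehicle.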

[4] = NCI Yeast Anticancer Drug Screen. Data for the rad50 strain (AID 155);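 note: 0% = growth of vehicle-only cultures of the same strain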; conditions: S. cerevisiae rad50 strain growth inhibition, active compounds read high
How it was run: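 Compounds were tested on a yeast strain with an engineered DNA damage repair alteration; the reported value is growth inhibition normalised to vehicle treatment.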

[5] = NCI Yeast Anticancer Drug Screen. Data for the mec2-1 strain (AID 157); conditions: S. cerevisiae mec2-1 strain, active compounds read high
How it was run: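 Cells of the genetically defined mec2-1 yeast strain are incubated with test compound. Inhibition of growth is calculated against vehicle-treated controls.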

[6] = NCI Yeast Anticancer Drug Screen. Data for the rad14 strain (AID 159);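 note: 0% = growth of vehicle-treated control cultures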; conditions: S. cerevisiae rad14 strain growth inhibition, active compounds read high
How it was run: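 Compound-treated yeast with a defined DNA-repair lesion; growth inhibition normalised to vehicle-treated cultures.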

[7] = NCI Yeast Anticancer Drug Screen. Data for the sgs1 mgt1 strain (AID 161);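 note: 0% = growth of cultures given vehicle only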; conditions: S. cerevisiae sgs1 mgt1 strain, active compounds read high
How it was run: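 Read-out: growth inhibition vs vehicle controls. Cells: mutant yeast strain deficient in DNA damage repair.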

[8] = NCI Yeast Anticancer Drug Screen. Data for the CLN2oe strain (AID 163);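 note: 0% = growth of vehicle-only control cultures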; conditions: S. cerevisiae CLN2oe strain, active compounds read high
How it was run: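 Strain altered in cell-cycle control, incubated with compound; growth compared to solvent-treated controls.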

[9] = NCI Yeast Anticancer Drug Screen. Data for the cln2 rad14 strain (AID 165);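 note: 0% = growth equal to vehicle treated cultures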; conditions: S. cerevisiae cln2 rad14 strain, active compounds read high
How it was run: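 The screen exposed genetically defined yeast (cln2 rad14) to test compounds and scored growth inhibition relative to vehicle-treated controls.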

[10] = NCI Yeast Anticancer Drug Screen. Data for the bub3 strain (AID 167); conditions: S. cerevisiae bub3 mutant strain, active compounds read high
How it was run: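 Growth of a checkpoint-deficient yeast mutant is measured after compound exposure. Values represent inhibition relative to vehicle.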

[11] = NCI Yeast Anticancer Drug Screen. Data for the wt2 strain (AID 169);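 note: 0% = growth of vehicle-treated yeast cultures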; conditions: S. cerevisiae wt2 strain growth inhibition, active compounds read high
How it was run: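 Steps: yeast strain treated with compound; growth recorded; inhibition calculated relative to cultures given vehicle alone.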

[12] = NCI Yeast Anticancer Drug Screen. Data for the mlh1 strain (AID 171);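 note: 0% = growth of vehicle-treated control cultures of the same strain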; conditions: S. cerevisiae mlh1 strain growth inhibition, active compounds read high
How it was run: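 Yeast screen: mutant strain plus compound, growth scored against vehicle control wells.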

[13] = NCI Yeast Anticancer Drug Screen. Data for the sgs1 strain (AID 173);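 note: 0% = growth of vehicle-only control cultures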; conditions: S. cerevisiae sgs1 mutant, active compounds read high
How it was run: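 Inhibition of yeast growth served as the measure. The mutant strain was treated with each compound, and growth was normalised to cultures receiving vehicle alone.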

[14] = NCI Yeast Anticancer Drug Screen. Data for the mlh1 rad18 strain (AID 175); conditions: S. cerevisiae mlh1 rad18 strain growth inhibition, active compounds read high
How it was run: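 Compound-treated yeast growth, normalised to vehicle controls. Strain bears defined DNA repair mutations.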

[15] = NCI Yeast Anticancer Drug Screen. Data for the rad18 strain (AID 177); conditions: S. cerevisiae rad18 mutant growth inhibition, active compounds read high
How it was run: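 Inhibition values reflect reduced yeast growth compared with vehicle-treated controls, using a strain engineered with a DNA damage repair defect.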

[16] = at 5.0 µM (retest, dose inferred, filed as 0.5)
[17] = at 50.0 µM (retest, dose inferred, filed as 5.0)

Measured: growth inhibition

CC1=CCCC2C1(C)CCC(C)C2(C)Cc1cc(O)ccc1O (stereo unspecified)
active: [1]; at 11.0 µM 70% | [1]; at 33.0 µM 98% | [1]; at 100.0 µM 93% | [2]; at 33.0 µM 98% | [2]; at 100.0 µM 96% | [3]; at 33.0 µM 86% | [3]; at 100.0 µM 88% | [4]; at 33.0 µM 98% | [4]; [17] 96% | [4]; at 50.0 µM 88.9% | [4]; at 100.0 µM 93% | [5]; at 33.0 µM 99% | [5]; [17] 97% | [5]; at 50.0 µM 90.6% | [5]; at 100.0 µM 95% | [6]; at 33.0 µM 98% | [6]; at 100.0 µM 94% | [7]; [17] 97% | [7]; at 50.0 µM 90.5% | [8]; at 33.0 µM 97% | [8]; at 100.0 µM 87% | [9]; [17] 97% | [9]; at 50.0 µM 88.5% | [10]; at 33.0 µM 99% | [10]; [17] 96% | [10]; at 50.0 µM 88.6% | [10]; at 100.0 µM 93% | [11]; at 11.0 µM 98% | [11]; at 33.0 µM 97% | [11]; at 100.0 µM 89% | [12]; at 33.0 µM 98% | [12]; at 100.0 µM 94% | [13]; at 11.0 µM 79% | [13]; at 33.0 µM 99% | [13]; at 100.0 µM 95% | [14]; [16] 83% | [14]; [17] 93% | [14]; at 50.0 µM 88% | [15]; at 33.0 µM 98% | [15]; at 100.0 µM 94%
inactive: [1]; at 1.2 µM 12% | [1]; at 3.7 µM 31% | [2]; at 1.2 µM -5% | [2]; at 3.7 µM 13% | [2]; at 11.0 µM 31% | [3]; at 1.2 µM -6% | [3]; at 3.7 µM 39% | [3]; at 11.0 µM 69% | [4]; at 1.2 µM -3% | [4]; at 3.7 µM 19% | [4]; [16] 22% | [4]; at 11.0 µM 51% | [5]; at 1.2 µM 5% | [5]; at 3.7 µM 17% | [5]; [16] 46% | [5]; at 11.0 µM 45% | [6]; at 1.2 µM 15% | [6]; at 3.7 µM 15% | [6]; at 11.0 µM 35% | [7]; [16] 39% | [8]; at 1.2 µM -73% | [8]; at 3.7 µM -57% | [8]; at 11.0 µM -91% | [9]; [16] 10% | [10]; at 1.2 µM 9% | [10]; at 3.7 µM 18% | [10]; [16] 44% | [10]; at 11.0 µM 60% | [11]; at 1.2 µM -28% | [11]; at 3.7 µM -7% | [12]; at 1.2 µM -1% | [12]; at 3.7 µM 19% | [12]; at 11.0 µM 38% | [13]; at 1.2 µM 4% | [13]; at 3.7 µM 31% | [15]; at 1.2 µM 1% | [15]; at 3.7 µM 24% | [15]; at 11.0 µM 66%

Cc1cccc(/C=N/NC(=S)N(C)CCc2ccccn2)n1
inactive: [3]; at 1.2 µM -23% | [3]; at 3.7 µM -11% | [3]; at 11.0 µM 54% | [4]; [16] 16% | [7]; [16] 44% | [9]; [16] 9% | [10]; at 1.2 µM 56% | [10]; [16] 56% | [14]; [16] 61%
active: [1]; at 1.2 µM 96% | [1]; at 3.7 µM 98% | [1]; at 11.0 µM 98% | [1]; at 33.0 µM 99% | [1]; at 100.0 µM 99% | [2]; at 1.2 µM 90% | [2]; at 3.7 µM 94% | [2]; at 11.0 µM 98% | [2]; at 33.0 µM 99% | [2]; at 100.0 µM 99% | [3]; at 33.0 µM 84% | [3]; at 100.0 µM 90% | [4]; at 1.2 µM 91% | [4]; at 3.7 µM 94% | [4]; at 11.0 µM 96% | [4]; at 33.0 µM 98% | [4]; [17] 99% | [4]; at 50.0 µM 78.6% | [4]; at 100.0 µM 98% | [5]; at 1.2 µM 94% | [5]; at 3.7 µM 97% | [5]; [16] 81% | [5]; at 11.0 µM 98% | [5]; at 33.0 µM 99% | [5]; [17] 97% | [5]; at 50.0 µM 86.7% | [5]; at 100.0 µM 99% | [6]; at 1.2 µM 95% | [6]; at 3.7 µM 97% | [6]; at 11.0 µM 99% | [6]; at 33.0 µM 99% | [6]; at 100.0 µM 99% | [7]; [17] 97% | [7]; at 50.0 µM 91.3% | [8]; at 1.2 µM 81% | [8]; at 3.7 µM 92% | [8]; at 11.0 µM 97% | [8]; at 33.0 µM 98% | [8]; at 100.0 µM 98% | [9]; [17] 97% | [9]; at 50.0 µM 90.7% | [10]; at 3.7 µM 91% | [10]; at 11.0 µM 97% | [10]; at 33.0 µM 98% | [10]; [17] 99% | [10]; at 50.0 µM 91% | [10]; at 100.0 µM 98% | [11]; at 1.2 µM 89% | [11]; at 3.7 µM 93% | [11]; at 11.0 µM 97% | [11]; at 33.0 µM 98% | [11]; at 100.0 µM 99% | [12]; at 1.2 µM 91% | [12]; at 3.7 µM 95% | [12]; at 11.0 µM 98% | [12]; at 33.0 µM 98% | [12]; at 100.0 µM 99% | [13]; at 1.2 µM 97% | [13]; at 3.7 µM 98% | [13]; at 11.0 µM 99% | [13]; at 33.0 µM 99% | [13]; at 100.0 µM 98% | [14]; [17] 99% | [14]; at 50.0 µM 92.1%
